The values that follow come from PubChem BioAssay (EPA / NIEHS).

The nature of assay [1]: APR_HepG2_NuclearSize_24hr: Apredica 24-hour HepG2 Assay for Nuclear Size (AID 2282907). As to conditions: high-content imaging, actives raise or lower the signal. The method in brief: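 Read-out: nuclear diameter from Hoechst 33342 (2 ug/mL) imaging of fixed HepG2 cells, 20x, six fields/well. Compounds ran at 0.39–200 uM for 24 hr, 0.5% DMSO final. Gain or loss was fitted bidirectionally relative to the DMSO baseline.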

Assay [2] is described as follows: APR_HepG2_CellLoss_24hr: Apredica 24-hour HepG2 Assay for Cell Loss (AID 2282908).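 On AC50: fit in both directions so a hit may be cell loss or gain.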 Particulars: high-content imaging. A digest of the protocol:
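Read-out: Hoechst 33342-stained nuclei counted by automated fluorescence imaging after formaldehyde fixation and Triton permeabilization. Ten concentrations, 0.39 to 200 uM, duplicate wells, 0.5% DMSO final. Gain or loss of signal fitted relative to DMSO baseline.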

Assay [3] is described as follows: APR_HepG2_MicrotubuleCSK_24hr: Apredica 24-hour HepG2 Assay for Microtubule CSK Stabilty (AID 2282909). Particulars: HepG2 microtubule cytoskeleton imaging, actives raise or lower the signal. A digest of the protocol: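 Read-out: alpha-tubulin immunofluorescence intensity by automated high-content imaging of fixed HepG2 cells after 24 h compound treatment. Ten concentrations, 0.39 to 200 uM, in duplicate; DMSO 0.5% v/v. Taxol positive control; DMSO-normalized bidirectional curve fitting.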

Assay [4] can be described thus: APR_HepG2_MitoticArrest_24hr: Apredica 24-hour HepG2 Assay for Mitotic Arrest (AID 2282910). Particulars: high-content imaging, actives raise or lower the signal. The method in brief: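 Treatment lasted 24 hr in the human HepG2 line at 0.39–200 uM, solvent held at 0.5% DMSO. Fixed cells were stained with Hoechst 33342 and anti-phospho-histone H3, imaged at 20x, and analysed by gain- or loss-of-signal fitting against DMSO.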

Assay [5] is described as follows: APR_HepG2_MitoMembPot_24hr: Apredica 24-hour HepG2 Assay for Mitochondrial Membrane Potential (AID 2282911). Particulars: imaging, actives raise or lower the signal. The method in brief: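 HepG2, 24 hr dosing, 10 concentrations 0.39–200 uM, 0.5% DMSO final. Live-cell MitoTracker Red CMXRos 250 nM 30 min, then 3.7% formaldehyde fix. HCS fluorescence imaging, 20x; bidirectional fit vs DMSO baseline.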

A short description of assay [6]: APR_HepG2_MitoMass_24hr: Apredica 24-hour HepG2 Assay for Mitochondrial Mass (AID 2282912). As to conditions: high-content imaging, actives raise or lower the signal. The method in brief: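 HepG2, 24 hr dosing, 10 concentrations 0.39–200 uM in duplicate, DMSO 0.5% final. MitoTracker Red CMXRos 250 nM, 30 min pre-fix; 3.7% formaldehyde fix. Imaging-based fluorescence intensity; gain/loss fit vs DMSO baseline.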

Assay [7] can be described thus: APR_HepG2_CellCycleArrest_72hr: Apredica 72-hour HepG2 Assay for Cell Cycle Arrest (AID 2282914). As to conditions: high-content imaging, actives raise or lower the signal. A digest of the protocol:
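HepG2, 72 hr exposure, 10-point 0.39–200 uM, duplicate, 0.5% DMSO final. Fix 3.7% formaldehyde 30 min RT, Triton X-100 0.5%, Hoechst 33342 2 ug/mL. ArrayScan 20x, six fields/well; DNA content per nucleus; bidirectional fit vs DMSO.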

The nature of assay [8]: APR_HepG2_CellLoss_72hr: Apredica 72-hour HepG2 Assay for Cell Loss (AID 2282915). As to conditions: high-content imaging. A digest of the protocol:
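HepG2 cells were exposed for 72 hr to compounds at 0.39–200 uM (ten concentrations, duplicate) in 0.5% v/v final DMSO. Nuclei were stained with Hoechst 33342 after 3.7% formaldehyde fixation, imaged at 20x, and counted; fits bidirectional versus DMSO.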

Assay [9] is described as follows: APR_HepG2_P-H2AX_72hr: Apredica 72-hour HepG2 Assay for H2AX Phosphorylation (AID 2282916).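 Further: phospho-histone H2A.x immunostain intensity per cell marking DNA damage.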 As to conditions: imaging, actives raise or lower the signal. The method in brief: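 Readout: phospho-H2A.x immunofluorescence (FITC secondary) plus Hoechst nuclear stain, high-content imaging at 20x, six fields/well. HepG2, 72 hr compound exposure, 0.39–200 uM, final DMSO 0.5% v/v. Gain or loss fitted relative to DMSO baseline.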

Assay [10] can be described thus: APR_HepG2_MitoMembPot_72hr: Apredica 72-hour HepG2 Assay for Mitochondrial Membrane Potential (AID 2282917). As to conditions: imaging, actives raise or lower the signal. A digest of the protocol: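 HepG2 cells exposed 72 h to compounds at 0.39–200 uM (0.5% v/v DMSO, duplicates); MitoTracker Red CMXRos 250 nM loaded 30 min before 3.7% formaldehyde fixation, imaged by HCS fluorescence. Bidirectional fit versus DMSO.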

A short description of assay [11]: APR_HepG2_MitoticArrest_72hr: Apredica 72-hour HepG2 Assay for Mitotic Arrest (AID 2282918). Particulars: high-content imaging, actives raise or lower the signal. The method in brief: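 HepG2, 72 hr exposure, 0.39–200 uM in duplicate, 0.5% v/v DMSO final. Formaldehyde-fixed, Triton-permeabilized, anti-phospho-histone H3/FITC plus Hoechst. ArrayScan imaging at 20x; curves fit bidirectionally against DMSO baseline.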

A short description of assay [12]: APR_HepG2_P-H2AX_24hr: Apredica 24-hour HepG2 Assay for H2AX Phosphorylation (AID 2282920). Particulars: high-content imaging, actives raise or lower the signal. The method in brief:
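HCS fluorescence imaging of phospho-H2A.x immunostain (with Hoechst 33342 nuclear counterstain) in HepG2 after 24 hr compound exposure; 10 concentrations, 0.39–200 uM, duplicate wells, 0.5% v/v DMSO. Gain or loss of signal fitted relative to DMSO baseline.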

The nature of assay [13]: APR_HepG2_StressKinase_72hr: Apredica 72-hour HepG2 Assay for Stress Kinase (AID 2282921). As to conditions: HepG2 stress kinase (phospho-c-Jun) imaging, actives raise or lower the signal. The method in brief: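 Phospho-c-Jun immunofluorescence measured by high-content imaging at 20x, six fields per well; bidirectional curve fitting against DMSO as baseline. Dosing: 0.39–200 uM, 72 h, 0.5% DMSO final.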

Assay [14] is described as follows: APR_HepG2_StressKinase_24hr: Apredica 24-hour HepG2 Assay for Stress Kinase (AID 2282922). As to conditions: HepG2 stress kinase (phospho-c-Jun) imaging, actives raise or lower the signal. The method in brief:
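After 24 hr compound treatment (up to 200 uM, final DMSO 0.5% v/v), HepG2 cells are fixed and multiplex-labeled; phospho-c-Jun intensity is captured by high-content fluorescence imaging and analyzed relative to DMSO.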

Assay [15] is described as follows: APR_HepG2_p53Act_72hr: Apredica 72-hour HepG2 Assay for p53 Activation (AID 2282923).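 Further: average cellular p53 protein immunofluorescence intensity in HepG2 cells.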 As to conditions: high-content imaging, actives raise or lower the signal. A digest of the protocol: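 Readout: p53 immunofluorescence quantified by automated high-content imaging at 20x, six fields per well, nuclei located via Hoechst. Dosing ran 72 hr over ten concentrations from 0.39 to 200 uM; bidirectional curve fitting against DMSO baseline.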

Assay [16] can be described thus: APR_HepG2_MitoMass_72hr: Apredica 72-hour HepG2 Assay for Mitochondrial Mass (AID 2282924).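 Further: MitoTracker Red CMXRos stain intensity per cell imaged as mitochondrial mass.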 Particulars: high-content imaging, actives raise or lower the signal. The method in brief:
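Steps: treat HepG2 72 hr (0.39–200 uM, duplicate wells); load MitoTracker Red CMXRos, 250 nM, 30 min; fix with 3.7% formaldehyde, permeabilise with 0.5% Triton X-100; capture images, nuclei via Hoechst 33342; fit bidirectionally against DMSO.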

Assay [17] in a line: APR_HepG2_p53Act_24hr: Apredica 24-hour HepG2 Assay for p53 Activation (AID 2282913).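 Further: p53 protein immunofluorescence averaged per cell in HepG2 with Hoechst nuclei.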 As to conditions: high-content imaging, actives raise or lower the signal. A digest of the protocol: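 Read-out: Cy5 immunofluorescence for p53 in fixed, permeabilized HepG2, imaged by HCS with Hoechst-defined nuclei. Dosing was 24 hr at 0.39–200 uM in 0.5% DMSO. Curves were fitted bidirectionally relative to DMSO.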

Assay [18] in a line: APR_HepG2_NuclearSize_72hr: Apredica 72-hour HepG2 Assay for Nuclear Size (AID 2282925). Particulars: high-content imaging, actives raise or lower the signal. The method in brief: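 Compounds (0.39–200 uM, final DMSO 0.5%) were applied to HepG2 for 72 hr. Cells were then formaldehyde-fixed, permeabilized and labelled with Hoechst 33342. Nuclear diameter was quantified from six images per well.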

Assay [19] in a line: APR_HepG2_MicrotubuleCSK_72hr: Apredica 72-hour HepG2 Assay for Microtubule CSK Stabilty (AID 2282919). Particulars: HepG2 microtubule cytoskeleton, high-content imaging, actives raise or lower the signal. A digest of the protocol: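 Ten-point dosing (0.39–200 uM, 0.5% DMSO) of HepG2 for 72 hr, with taxol as the cytoskeletal positive control. The cells were formaldehyde-fixed and then stained with alpha-tubulin/Cy5 and Hoechst. Imaging at 20x used a −2 um Z offset for tubulin.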

Each structure is given as a SMILES string. Calls of active or inactive are those of the source. How the source made its calls: active means hit-call score of the fitted dose curve at least 0.9, where 1 is the maximum; inactive means score below 0.9.

As for `COP(=S)(OC)SCN1C(=O)c2ccccc2C1=O`, the call in [1], in assay [2], in assay [3], in [4], in [5] and in assay [6] was inactive. Further, the compound was called inactive in [7], in assay [8], in assay [9], in assay [10], in [11] and in assay [12]. For the same compound, the call in [13], in [14], in assay [15] and in [16] was inactive.

Consider `C[N+](C)(C)CC1CO1` (centres undefined), for which the call in assay [1], in assay [2], in assay [3], in [4], in [5] and in assay [6] was inactive. Moreover, the call in [17], in assay [7], in assay [8], in [9], in assay [12] and in assay [13] was inactive. Moreover, the compound was called inactive in assay [14] and in assay [15].

With `CO[C@@H]1[C@H](OC(=O)NC(=O)CCl)CC[C@]2(CO2)[C@H]1[C@@]1(C)O[C@@H]1CC=C(C)C`, the result in [1], in [2], in assay [3], in [4], in assay [5] and in assay [6] was inactive. The outcome in assay [17], in assay [7], in assay [8], in assay [9], in assay [10] and in assay [11] was inactive. Moreover, the compound was called inactive in assay [12], in [13], in assay [14], in [15], in [16] and in assay [18].

In the case of `O=C(Oc1ccc(Br)cc1)N1CCN2CCC1CC2`, the compound was classed as inactive in assay [1], in [2], in assay [3], in assay [4], in assay [5] and in assay [6]. Also, the outcome in assay [10], in assay [19], in assay [12], in [13], in [14] and in [16] was inactive. Besides, the AC50 in assay [7] is 96.3 µM (active); in [8], 80.8 µM (active); in [9], 101 µM (active); in [11], 106 µM (active); in [15] it was 103 µM (active).

For the compound `Cc1cc(N=Nc2ccccc2C)ccc1N`, the result in assay [1], in assay [3], in assay [9], in assay [10], in [11] and in assay [19] was inactive. The compound was called inactive in [13] and in [16]. The half-maximal activity concentration (AC50) is 70 µM (active) in assay [2]; 87.6 µM (active) in assay [4]; 101 µM (active) in assay [5]; 121 µM (active) in [6]; 21.5 µM (active) in assay [7]; 43.1 µM (active) in [8]. Further, the concentration at half-maximal activity (AC50) is 100 µM (active) in assay [12], 100 µM (active) in assay [14], 2.34 µM (active) in assay [15] and 56.3 µM (active) in [18].

For `CCC[CH2][Sn]([Cl])([CH2]CCC)[CH2]CCC`, the outcome in [1], in assay [5], in assay [10], in assay [13] and in [18] was inactive. The half-maximal activity concentration (AC50) was 1.12 µM (active) in assay [2]; 0.908 µM (active) in assay [3]; 0.336 µM (active) in [4]; 100 µM (active) in assay [6]; 0.388 µM (active) in assay [17]; 0.0548 µM (active) in [7]. Further, the concentration at half-maximal activity (AC50) in [8] is 0.574 µM (active); in [9], 0.0111 µM (active); in [11], 0.0382 µM (active); in assay [12], 1.41 µM (active); in assay [14], 3.39 µM (active); in assay [15], 0.0297 µM (active). For the same compound, the AC50 in [16] was 0.0466 µM (active).

With `CCCCCCCCOC(=O)c1ccc(C(=O)OCCCCCCCC)c(C(=O)OCCCCCCCC)c1`, the compound was classed as inactive in [1], in assay [2], in assay [3], in assay [4], in [5] and in assay [6]. For the same compound, the call in [7], in assay [8], in assay [9], in assay [10], in assay [11] and in [19] was inactive. Also, the result in [12], in assay [13], in [14], in [15], in assay [16] and in [18] was inactive.
